Results filed as inconclusive are left out. Active and inactive are the calls of the source. How the source made its calls, unless noted: active means hit-call score of the fitted dose curve at least 0.9, where 1 is the maximum; inconclusive means response in the unintended direction; inactive means score below 0.9.
How the values were obtained:
[1] = Tanguay_ZF_120hpf_YSE_legacy: (Legacy) Oregon State University Tanguay Lab 120 Hour Post-fertilization zebrafish Assay for Yolk Sac Edema (AID 2283634);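 on AC50: actives raise the incidence of yolk sac edema above the DMSO baseline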
In short: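 Tropical 5D wild-type embryos, dechorionated with pronase at 4 hpf, were exposed singly from 6 hpf to 120 hpf under static, sealed, dark conditions at 28C with 0.64% DMSO final. Yolk sac edema was scored present/absent by brightfield microscopy.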

[2] = Tanguay_ZF_120hpf_AXIS_legacy: (Legacy) Oregon State University Tanguay Lab 120 Hour Post-fertilization zebrafish Assay for Body Axis Malformation (AID 2283635);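 on AC50: potency for an increased fraction of larvae scored with body axis malformation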
In short: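 Tropical 5D wild-type zebrafish embryos, dechorionated with pronase at 4 hpf, were placed singly in wells at 6 hpf and exposed statically to test chemical (0.64% DMSO final) at 28C until 120 hpf, then scored by brightfield for body axis defects.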

[3] = Tanguay_ZF_120hpf_EYE_legacy: (Legacy) Oregon State University Tanguay Lab 120 Hour Post-fertilization zebrafish Assay for Eye Malformation (AID 2283636);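 further: binary presence or absence of eye malformation scored by brightfield in 120 hpf larvae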
In short: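 Dechorionated Tropical 5D zebrafish embryos, one per well from 6 hpf, static exposure to 120 hpf at 28C, 0.64% DMSO. Eye malformation scored present/absent by brightfield; dead embryos not scored.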

[4] = Tanguay_ZF_120hpf_SNOU_legacy: (Legacy) Oregon State University Tanguay Lab 120 Hour Post-fertilization zebrafish Assay for Snout Malformation (AID 2283637)
In short: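 Dechorionated tropical 5D wild-type zebrafish embryos exposed statically from 6 to 120 hpf at 28C, one per well, in 0.64% DMSO. Snout malformation scored as present/absent by brightfield at 120 hpf; dead embryos not scored.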

[5] = Tanguay_ZF_120hpf_JAW_legacy: (Legacy) Oregon State University Tanguay Lab 120 Hour Post-fertilization zebrafish Assay for Jaw Malformation (AID 2283638)
In short: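 Tropical 5D wild-type embryos, dechorionated with pronase at 4 hpf, were placed singly per well at 6 hpf and statically exposed at 28C until 120 hpf (0.64% DMSO final). Jaw malformation scored as present/absent by brightfield microscopy at 120 hpf, analyzed relative to DMSO.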

[6] = Tanguay_ZF_120hpf_OTIC_legacy: (Legacy) Oregon State University Tanguay Lab 120 Hour Post-fertilization zebrafish Assay for Otic Vesicle Malformation (AID 2283639)
In short: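 Tropical 5D wild-type zebrafish embryos were exposed statically in sealed, foil-covered plates at 28C until 120 hpf, with 0.64% (vol/vol) DMSO final. Otic vesicle malformation was scored present/absent by brightfield microscopy, with DMSO as baseline.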

[7] = Tanguay_ZF_120hpf_PE_legacy: (Legacy) Oregon State University Tanguay Lab 120 Hour Post-fertilization zebrafish Assay for Pericardial Edema (AID 2283640)
In short: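 Tropical 5D wild-type zebrafish embryos were exposed statically to 120 hpf at 28C, sealed and foil-covered, in 0.64% DMSO final. Pericardial edema was scored present/absent by brightfield microscopy; dead embryos were not scored.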

[8] = Tanguay_ZF_120hpf_SOMI_legacy: (Legacy) Oregon State University Tanguay Lab 120 Hour Post-fertilization zebrafish Assay for Somite Malformation (AID 2283647)
In short: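 Tropical 5D wild-type zebrafish embryos, dechorionated with pronase at 4 hpf, were placed singly at 6 hpf and statically exposed until 120 hpf at 28C in 0.64% DMSO. Somite malformation was scored present/absent by brightfield microscopy versus DMSO.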

[9] = Tanguay_ZF_120hpf_PFIN_legacy: (Legacy) Oregon State University Tanguay Lab 120 Hour Post-fertilization zebrafish Assay for Pectoral Fin Malformation (AID 2283648);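 further: each larva judged yes or no for fin defect by brightfield with dead larvae skipped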
In short: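 Dechorionated Tropical 5D wild-type zebrafish embryos, one per well, statically exposed from 6 to 120 hpf at 28C with 0.64% DMSO final. Pectoral fin malformation scored present/absent by brightfield at 120 hpf; not scored in dead embryos.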

[10] = Tanguay_ZF_120hpf_CFIN_legacy: (Legacy) Oregon State University Tanguay Lab 120 Hour Post-fertilization zebrafish Assay for Caudal Fin Malformation (AID 2283649)
In short: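 Tropical 5D wild-type embryos, dechorionated with pronase at 4 hpf, were placed singly in wells at 6 hpf and statically exposed to compound at 28C until 120 hpf (0.64% DMSO). Caudal fin malformation was scored present/absent by brightfield microscopy.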

[11] = Tanguay_ZF_120hpf_CIRC_legacy: (Legacy) Oregon State University Tanguay Lab 120 Hour Post-fertilization zebrafish Assay for Circulatory Malformation (AID 2283651)
In short: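 Tropical 5D wild-type embryos, dechorionated with pronase at 4 hpf, were placed singly in wells at 6 hpf and exposed statically at 28C to 120 hpf (0.64% DMSO final). Circulatory malformation was scored present/absent by brightfield microscopy.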

[12] = Tanguay_ZF_120hpf_SWIM_legacy: (Legacy) Oregon State University Tanguay Lab 120 Hour Post-fertilization zebrafish Assay for Swim Bladder Malformation (AID 2283654);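 further: swim bladder malformation in each larva scored yes or no under brightfield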
In short: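 Dechorionated wild-type Tropical 5D zebrafish embryos, one per well from 6 hpf, were statically exposed at 28C until 120 hpf in 0.64% DMSO. Swim bladder malformation scored as present/absent by brightfield microscopy; not scored in dead larvae.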

[13] = Tanguay_ZF_120hpf_TRUN_legacy: (Legacy) Oregon State University Tanguay Lab 120 Hour Post-fertilization zebrafish Assay for Truncated Body (AID 2283655)
In short: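 Tropical 5D wild-type embryos, dechorionated with pronase at 4 hpf, were placed singly in wells at 6 hpf and statically exposed at 28C until 120 hpf, final DMSO 0.64%. Truncated body was scored present/absent by brightfield microscopy.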

[14] = Tanguay_ZF_120hpf_NC_legacy: (Legacy) Oregon State University Tanguay Lab 120 Hour Post-fertilization zebrafish Assay for Notochord and Tail Malformation (AID 2283656)
In short: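 Dechorionated 5D zebrafish, 1/well from 6 hpf; static exposure to 120 hpf, 28C, sealed, dark; final DMSO 0.64% v/v. NC scored binary (present/absent); dead embryos not scored. Fit vs DMSO baseline, gain direction.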

[15] = Tanguay_ZF_120hpf_PIG_legacy: (Legacy) Oregon State University Tanguay Lab 120 Hour Post-fertilization zebrafish Assay for Pigmentation Malformation (AID 2283650)
In short: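 Dechorionated Tropical 5D wild-type embryos, one per well from 6 hpf, statically exposed at 28C in the dark until 120 hpf, 0.64% DMSO final. Pigmentation scored present/absent by brightfield microscopy; dead embryos not scored; fitted versus DMSO.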

[16] = read-out: kallikrein-3 (KLK3), KLK3 (gene 354); experiment: LTEA_HepaRG_KLK3: Life Technologies and Expression Analysis (LTEA) Assay for kallikrein-3 (KLK3) using HepaRG (AID 2283652; active means hit-call score of the fitted dose curve at least 0.9, where 1 is the maximum; inactive means score below 0.9); settings: mRNA level, 48 h; actives raise or lower the signal
In short: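 Differentiated human HepaRG cells in serum-free induction medium exposed 48 h in duplicate, eight-point half-log series from 100 uM in 0.5% DMSO. KLK3 mRNA by qRT-PCR, normalised to ACTB, GAPDH, POLR2A; bidirectional fit versus DMSO.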

[17] = read-out: solute carrier (SLC22A6), SLC22A6 (gene 9356); experiment: LTEA_HepaRG_SLC22A6: Life Technologies and Expression Analysis (LTEA) Assay for solute carrier (SLC22A6) using HepaRG (AID 2283653; active means hit-call score of the fitted dose curve at least 0.9, where 1 is the maximum; inactive means score below 0.9); settings: mRNA level, 48 h; actives raise or lower the signal
In short: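 Differentiated human HepaRG cells were exposed for 48 h in serum-free induction medium to eight concentrations (top 100 uM, half-log steps, 0.5% DMSO), in duplicate. SLC22A6 mRNA was quantified by qRT-PCR, normalised to ACTB, GAPDH and POLR2A, and fitted bidirectionally against DMSO.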

[18] = read-out: solute carrier (SLC10A1), SLC10A1 (gene 6554); experiment: LTEA_HepaRG_SLC10A1: Life Technologies and Expression Analysis (LTEA) Assay for solute carrier (SLC10A1) using HepaRG (AID 2283657; active means hit-call score of the fitted dose curve at least 0.9, where 1 is the maximum; inactive means score below 0.9); settings: mRNA level, 48 h; actives raise or lower the signal
In short: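 HepaRG cells (single lot) exposed 48 h in serum-free induction medium, 8-point half-log series from 100 uM top in 0.5% DMSO, duplicate. SLC10A1 mRNA by qRT-PCR normalised to ACTB, GAPDH, POLR2A; bidirectional fit versus DMSO.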

[19] = read-out: matrix metalloproteinase-1 (MMP1), MMP1 (gene 4312); experiment: LTEA_HepaRG_MMP1: Life Technologies and Expression Analysis (LTEA) Assay for matrix metalloproteinase-1 (MMP1) using HepaRG (AID 2283658; active means hit-call score of the fitted dose curve at least 0.9, where 1 is the maximum; inactive means score below 0.9); settings: mRNA level, 48 h; actives raise or lower the signal
In short: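 Differentiated HepaRG cells, plated 48 h then switched to serum-free induction medium, were exposed in duplicate for 48 h to eight half-log concentrations up to 100 uM in 0.5% DMSO; MMP1 mRNA measured by qRT-PCR, normalized to ACTB, GAPDH, POLR2A.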

Measured: AC50

COc1cc(C=O)cc2c1[C@H](COC(N)=O)[C@]1(OC(C)=O)ON2C[C@H]2[C@@H]1N2C(C)=O
inactive: [1] | [3] | [5] | [6] | [7] | [8] | [9] | [10] | [11] | [12] | [13] | [14]
active: [2] 51.3 µM | [4] 21.6 µM

Cc1ccc(N=C=O)cc1N=C=O
inactive: [1] | [2] | [3] | [4] | [5] | [6] | [7] | [8] | [9] | [10] | [11] | [13] | [14]

Cn1cc(-c2ccccc2)c(=O)c(-c2cccc(C(F)(F)F)c2)c1
inactive: [1] | [2] | [3] | [4] | [5] | [6] | [7] | [8] | [9] | [10] | [11] | [12] | [13] | [14]

Clc1ccc(C(c2ccc(Cl)cc2)C(Cl)Cl)cc1
inactive: [1] | [2] | [3] | [4] | [5] | [6] | [7] | [11] | [12] | [13] | [14]

ClC1=C(Cl)C2(Cl)C3C(Cl)C=CC3C1(Cl)C2(Cl)Cl (centres undefined)
inactive: [1] | [2] | [3] | [4] | [5] | [6] | [7] | [9] | [15] | [11] | [16] | [17] | [12] | [18] | [19]

COC(=O)Nc1nc2ccccc2[nH]1
inactive: [2] | [4] | [5] | [6] | [7] | [8] | [9] | [10] | [11] | [12] | [13] | [14]
active: [1] 47.5 µM | [3] 46.4 µM

CS(=O)(=O)NC(=O)c1cc(Oc2ccc(C(F)(F)F)cc2Cl)ccc1[N+](=O)[O-]
inactive: [1] | [2] | [3] | [4] | [5] | [7] | [8] | [9] | [10] | [11] | [12] | [13] | [14]

OCCCBr
inactive: [1] | [2] | [3] | [4] | [5] | [6] | [7] | [8] | [9] | [10] | [12] | [13] | [14]

N#CC(Br)(Br)C(N)=O
inactive: [1] | [2] | [3] | [4] | [5] | [6] | [7] | [8] | [9] | [10] | [11] | [12] | [13]

COP(=S)(OC)SCN1C(=O)c2ccccc2C1=O
inactive: [1] | [2] | [3] | [4] | [5] | [6] | [7] | [8] | [9] | [10] | [11] | [13] | [14]

CN(C)[C@@H]1C(=O)C(C(N)=O)=C(O)[C@@]2(O)C(=O)C3=C(O)c4c(O)cccc4[C@@](C)(O)[C@H]3C[C@@H]12
inactive: [1] | [2] | [3] | [4] | [5] | [7] | [8] | [9] | [10] | [11] | [12] | [13] | [14]

O=[N+]([O-])C(Br)(CO)CO
inactive: [1] | [2] | [3] | [4] | [6] | [8] | [9] | [10] | [17] | [12] | [14] | [18] | [19]
